Records with an inconclusive call do not appear. Calls of active or inactive are those of the source. Unless noted, calls come from the whole dose curve; as a rule, active = well fitted curve in the direction sought with a large enough effect in the repeat runs; inconclusive = weak or mixed curves; inactive = no such curve, though single readings can be large; an effect the other way counts as inactive or inconclusive.
Columns and labels:
[1] = qHTS assay to identify small molecule antagonists of the glucocorticoid receptor (GR) signaling pathway - cell viability counter screen (AID 720693); note: nearly all actives have a fitted effect of over 55% in size
[2] = qHTS assay for identifying genotoxic compounds that show differential cytotoxicity against isogenic chicken DT40 cell lines with known DNA damage response pathways - wild type cell line (AID 743012); note: nearly all actives have a fitted effect of over 60% in size; note: potency is the fitted concentration of half-maximal effect
Outline: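 300 wt DT40 cells/well; cpd (DMSO) pintool-transferred after ~0.5 h at 37 C/5% CO2; 40 h incubation; CellTiter-Glo added, 30 min RT; luminescence read.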

[3] = qHTS assay for identifying genotoxic compounds that show differential cytotoxicity against isogenic chicken DT40 cell lines with known DNA damage response pathways - Rev3 mutant cell line (AID 743014); note: nearly all actives have a fitted effect of over 55% in size; note: potency is the fitted concentration of half-maximal effect
[4] = qHTS assay to identify small molecule antagonists of the androgen receptor (AR) signaling pathway - cell viability counter screen (AID 743033; note: nearly all actives have a fitted effect of over 45% in size; note: potency is the fitted concentration of half-maximal effect)
[5] = qHTS assay to identify small molecule antagonists of the androgen receptor (AR) signaling pathway using the MDA cell line - cell viability counter screen (AID 743041; note: nearly all actives have a fitted effect of over 45% in size)
Outline: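 In this qHTS counter assay, fluorescence intensity after CellTiter-Fluor addition indicated viability of MDA-kb2 AR-luc cells given compounds and R1881 for 16 h at 37C.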

[6] = target: Androgen receptor (Homo sapiens) (UniProt P10275); assay: qHTS assay to identify small molecule antagonists of the androgen receptor (AR) signaling pathway (AID 743035; active = well fitted inhibition curve with a large enough effect in the signal ratio in the repeat runs, not every such curve was filed as active; the % refers to the signal ratio; note: potency is the fitted concentration of half-maximal effect)
Outline: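 In this cell-based reporter screen, compounds were tested in concentration series against R1881-activated HEK293 cells expressing beta-lactamase under UAS control; after 16 h at 37C, FRET substrate was added and fluorescence read 2 h later.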

[7] = target: Androgen receptor (Homo sapiens) (UniProt P10275); assay: qHTS assay to identify small molecule agonists of the androgen receptor (AR) signaling pathway using the MDA cell line (AID 743040; note: nearly all actives have a fitted effect of over 20% in size; note: potency is the fitted concentration of half-maximal effect)
Outline: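 Cell-based luciferase reporter: MDA-kb2, MMTV promoter (AR + GR response elements). 16 h compound exposure at 37C; ONE-Glo, 30 min RT, luminescence.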

[8] = target: Androgen receptor (Homo sapiens) (UniProt P10275); assay: qHTS assay to identify small molecule antagonists of the androgen receptor (AR) signaling pathway using the MDA cell line (AID 743042; note: nearly all actives have a fitted effect of over 55% in size)
Outline: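 MDA-kb2 cells (human breast carcinoma, stably carrying an MMTV-luciferase reporter responsive to AR and GR) were plated at 3,000 cells/well and preincubated 5 hr at 37C, then given compound plus R1881 agonist for 16 h. ONE-Glo luminescence was read.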

[9] = target: Androgen receptor (Homo sapiens) (UniProt P10275); assay: qHTS assay to identify small molecule agonists of the androgen receptor (AR) signaling pathway (AID 743036; active = well fitted activation curve with a large enough effect in the signal ratio in the repeat runs, with a control signal flat, not every such curve was filed as active; the % refers to the signal ratio)
Outline: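 Agonist activity was scored by beta-lactamase reporter fluorescence in stably transfected HEK293 cells exposed to compounds for 16 h at 37C and 5% CO2. Substrate loading took 2 h at room temperature.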

[10] = qHTS assay for identifying genotoxic compounds that show differential cytotoxicity against isogenic chicken DT40 cell lines with known DNA damage response pathways - Rad54/Ku70 mutant cell line (AID 743015); note: nearly all actives have a fitted effect of over 60% in size; note: potency is the fitted concentration of half-maximal effect

Measured: Potency

Androgen receptor (Homo sapiens), sequence (P10275 whole entry, looked up): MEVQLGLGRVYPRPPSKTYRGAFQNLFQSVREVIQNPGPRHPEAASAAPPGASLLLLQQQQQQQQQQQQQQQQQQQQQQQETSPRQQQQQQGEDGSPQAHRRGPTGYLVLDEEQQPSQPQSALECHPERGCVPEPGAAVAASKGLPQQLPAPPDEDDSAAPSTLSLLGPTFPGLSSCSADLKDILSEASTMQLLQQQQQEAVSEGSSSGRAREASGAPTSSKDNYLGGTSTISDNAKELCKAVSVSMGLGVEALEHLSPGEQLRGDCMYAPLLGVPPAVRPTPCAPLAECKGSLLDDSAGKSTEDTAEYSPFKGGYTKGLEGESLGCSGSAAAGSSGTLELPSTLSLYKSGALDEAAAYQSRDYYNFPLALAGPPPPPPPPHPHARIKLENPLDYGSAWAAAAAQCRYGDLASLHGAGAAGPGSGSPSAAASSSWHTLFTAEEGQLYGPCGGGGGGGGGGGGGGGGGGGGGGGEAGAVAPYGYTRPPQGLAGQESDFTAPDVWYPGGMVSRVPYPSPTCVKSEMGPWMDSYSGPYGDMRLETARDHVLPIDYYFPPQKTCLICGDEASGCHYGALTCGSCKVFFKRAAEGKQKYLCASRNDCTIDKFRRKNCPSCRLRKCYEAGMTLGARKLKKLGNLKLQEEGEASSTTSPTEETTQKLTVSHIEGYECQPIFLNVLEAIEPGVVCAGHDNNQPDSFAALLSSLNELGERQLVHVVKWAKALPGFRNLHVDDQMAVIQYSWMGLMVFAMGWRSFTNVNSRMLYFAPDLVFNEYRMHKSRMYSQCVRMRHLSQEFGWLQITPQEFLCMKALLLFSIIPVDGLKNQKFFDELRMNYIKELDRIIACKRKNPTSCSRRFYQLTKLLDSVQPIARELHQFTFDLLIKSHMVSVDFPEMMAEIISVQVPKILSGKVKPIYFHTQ

Cc1cc(CC(=O)O)c(C)n1-c1ccc(Cl)cc1
inactive: [1] | [4] | [5]
active: [2] 26.6 µM | [3] 33.5 µM

CC(=O)[C@@]1(O)CC[C@H]2[C@@H]3C[C@H](C)C4=CC(=O)CC[C@]4(C)[C@H]3CC[C@@]21C
inactive: [1] | [4] | [5]
active: [2] 16.8 µM | [3] 11.9 µM

CN(c1nccc(=O)[nH]1)C1CCN(c2nc3ccccc3n2Cc2ccc(F)cc2)CC1
inactive: [1] | [2] | [3] | [4] | [5]

COCCOCCOCCOCCOC
inactive: [1] | [2] | [3] | [4] | [6] | [7] | [5] | [8]

CCCCCCCCCCCCCCCCCBr
inactive: [1] | [2] | [3] | [4] | [5]

COc1ccc(C(C)=O)cc1
inactive: [1] | [2] | [3] | [4] | [6] | [9] | [7] | [5] | [8]

Cn1c(NCCN(CCO)CCCc2ccc([N+](=O)[O-])cc2)cc(=O)n(C)c1=O
inactive: [1] | [2] | [3] | [10] | [5]

CC(C)c1ccccc1C(C)C
inactive: [1] | [2] | [3] | [4]

CCCCCCCCCC=O
inactive: [1] | [2] | [3] | [10] | [5]

NCc1ccccc1
inactive: [1] | [2] | [3] | [4] | [5]

Cc1cccc(Oc2ccccc2)c1
inactive: [1] | [2] | [3] | [10] | [5]

N[C@H]1C(O)O[C@H](CO)[C@H](O)[C@@H]1O (stereo not given in full)
inactive: [1] | [2] | [3] | [4] | [6] | [9] | [7] | [5] | [8]

CCCC[C@H]1CN(CC2CCOCC2)C(=O)OC12CCN(C1(C)CCN(C(=O)c3c(C)ncnc3C)CC1)CC2
inactive: [1] | [2] | [3] | [10] | [5]

C[Si](C)O[Si](C)(C)O[Si](C)(C)O[Si](C)C
inactive: [1] | [2] | [3] | [4] | [5]

O=[N+]([O-])c1cc[n+]([O-])cc1
active: [2] 15.4 µM
inactive: [1] | [3] | [10] | [7] | [5] | [8]

O=C(Cl)c1c(Cl)cccc1Cl
inactive: [1] | [3] | [10] | [4] | [5]

COC(=O)C(C)=O
inactive: [1] | [10] | [4]

OCCC1CCCCN1 (stereo not given)
inactive: [1] | [3] | [10] | [4] | [5]

CC1=CC(=O)/C(=C(/C)O)C(=O)O1
inactive: [1] | [3] | [10] | [4]

CCCOc1ccc2nc(NC(=O)OC)[nH]c2c1
inactive: [1] | [4] | [7] | [5] | [8]
active: [3] 0.237 µM | [10] 0.335 µM

O=C(O)C1CCC(C(=O)O)CC1 (stereo not given)
active: [3] 60.9 µM | [10] 68.4 µM
inactive: [1]

CCCCCOC(=O)c1ccc(O)cc1
active: [10] 61.9 µM
inactive: [1] | [4]

O=C=NC1CCC(CC2CCC(N=C=O)CC2)CC1 (stereo not given)
active: [3] 54.5 µM
inactive: [1] | [4]

CCCc1ccccc1
inactive: [1] | [3] | [10] | [4] | [5]

CC(C(=O)O)c1ccc(C(=O)c2ccccc2)s1 (stereo not given)
inactive: [1] | [3] | [10] | [6] | [7] | [5] | [8]

Cc1ccc2c(ccc3ccccc32)c1
inactive: [1] | [3] | [10] | [4] | [5]

CC(C)c1ccc2c(C(C)C)cc(C(C)C)c(S(=O)(=O)O)c2c1
inactive: [1] | [3] | [4] | [6] | [7] | [5] | [8]

CCCC(=O)OCC
inactive: [1] | [4] | [5]
active: [10] 68.6 µM

Cn1c(N)nc2nc[nH]c2c1=O
inactive: [1] | [3] | [4]

CC(C)(C)c1ccc(OCC2CO2)cc1 (stereo not given)
inactive: [1] | [2] | [5]

c1ccc(OCc2ccc(CCCN3CCOCC3)cc2)cc1
active: [3] 0.168 µM
inactive: [1] | [9] | [7]

CCCCCOC(=O)COc1cc(N2C(=O)C3=C(CCCC3)C2=O)c(F)cc1Cl
inactive: [1] | [3] | [4] | [5]

Nc1ccc(C(=O)Nc2ccccc2N)cc1
active: [10] 1.88 µM | [7] 10.6 µM
inactive: [1] | [4] | [5]

CC(=O)N(O)CCCCCNC(=O)CCC(=O)N(O)CCCCCNC(=O)CCC(=O)N(O)CCCCCN
inactive: [1] | [3] | [4] | [9] | [7]

O=C(/C=C/c1ccc(O)c(O)c1)O[C@@H]1C[C@](O)(C(=O)O)C[C@@H](O)[C@H]1O
inactive: [1] | [3] | [10] | [4]

CCOC(=O)CC(=O)c1cc(F)c(Cl)nc1Cl
inactive: [1] | [3] | [10] | [4] | [5]

CN(C)CC/C=C1\c2ccccc2COc2ccccc21
inactive: [1] | [9] | [7] | [5] | [8]
active: [2] 29.8 µM

O=C(NS(=O)(=O)/C=C/c1cccs1)c1ccc(F)cc1Br
inactive: [1] | [3] | [10] | [4] | [9] | [7] | [5] | [8]

NCCCN(CCO)CCO
inactive: [1] | [3] | [10] | [9] | [7] | [8]

CCCCOC(=O)/C=C\C(=O)OCCCC
inactive: [1] | [3] | [5]

O=C(O)[C@@H]1[C@H]2C[C@H]3c4[nH]c5ccccc5c4CCN3C[C@@H]2CC[C@@H]1O
inactive: [1] | [3] | [4] | [6] | [7] | [5] | [8]

CC(C)(C)C1CCCCC1O (stereo not given)
inactive: [1] | [3] | [10] | [5]

CN1CCC(=C2c3ccccc3CCc3sccc32)CC1
inactive: [1] | [4] | [5]
active: [3] 15 µM

Nc1nc(N)c(-c2ccccc2)s1
inactive: [1] | [3] | [10] | [4] | [5]

CC(C)NCC(O)c1cc(O)cc(O)c1 (stereo not given)
inactive: [1] | [3] | [10] | [5]

O=C(C(=O)c1ccc(Br)cc1)c1ccc(Br)cc1
inactive: [1] | [3] | [10] | [4] | [6] | [9] | [7] | [8]

CCCCCCc1ccc(N)cc1
active: [3] 34.4 µM | [10] 43.3 µM | [6] 24.5 µM
inactive: [1] | [9] | [7] | [8]

CCCCOCCOCCOCCOCCO
inactive: [1] | [10] | [4] | [5]

CCC(=O)OC(C)(C)C1CC=C(C)CC1 (stereo not given)
active: [3] 48.6 µM
inactive: [1] | [4] | [5]

O=C(O)Cc1sc(-c2ccccc2)nc1-c1ccc(Cl)cc1
inactive: [1] | [3] | [10] | [4] | [6] | [7] | [5] | [8]

C[C@H](CCC(=O)O)[C@H]1CC[C@H]2[C@@H]3[C@H](O)C[C@@H]4C[C@H](O)CC[C@]4(C)[C@H]3CC[C@]12C
inactive: [1] | [3] | [10] | [5]

CCCCOc1cc(C(=O)OCCN(CC)CC)ccc1N
active: [3] 2.54 µM | [10] 8.04 µM
inactive: [1] | [4] | [5]

Oc1ccc(C(O)CNCCCCCCNCC(O)c2ccc(O)c(O)c2)cc1O (stereo not given)
active: [3] 29.8 µM
inactive: [1] | [4]

C=C(C)C(=O)OCCOc1ccccc1
inactive: [1] | [4] | [9] | [7] | [5] | [8]

CCN(CC)C(C)=O
inactive: [2] | [3] | [10] | [4]

O=[N+]([O-])c1cccc(Cl)c1Cl
inactive: [2] | [3] | [5]

CCOc1ccc(NC(=O)CC(C)=O)cc1
inactive: [1] | [4] | [5]

CCN(CC)CCOC(=O)C1(c2ccccc2)CCCC1
inactive: [1] | [6] | [9] | [7] | [5] | [8]
active: [10] 23.7 µM

COCCCCCCCCOCCC[Si](C)(O[Si](C)(C)C)O[Si](C)(C)C
active: [4] 6.92 µM
inactive: [1]

CC[C@@H]1C[C@H](N(Cc2cc(C(F)(F)F)cc(C(F)(F)F)c2)C(C)=O)c2cc(C(F)(F)F)ccc2N1C(=O)OC(C)C
inactive: [1] | [4] | [5]

O=C1[C@H](CC[C@H](O)c2ccc(F)cc2)[C@@H](c2ccc(O)cc2)N1c1ccc(F)cc1
inactive: [1] | [4] | [5]

CCCCCCCCCCCCCCCBr
inactive: [2] | [3] | [10] | [4] | [5]

N#CCCNCCC#N
inactive: [1] | [4] | [5]

CC(C)(C)C(=O)OCOP(=O)(COCCn1cnc2c(N)ncnc21)OCOC(=O)C(C)(C)C
inactive: [1] | [5]

Cc1cccc(C(C)(C)C)c1O
inactive: [2] | [3] | [10] | [4] | [5]

O=C(CC(=O)c1ccccc1)c1ccccc1
active: [2] 36.9 µM | [3] 26.2 µM | [10] 23.3 µM
inactive: [4] | [5]

CC(C)(C)c1cc(O)c(C(C)(C)C)cc1O
active: [2] 12.2 µM | [3] 13.7 µM | [10] 13.7 µM | [6] 43.6 µM
inactive: [9] | [7] | [5]

O=C(O)c1cccc(N(Cc2cccnc2)c2ccc(OC(F)F)c(OC(F)F)c2)c1
inactive: [1] | [7] | [5]

Cc1cccc(OCCOc2cccc(C)c2)c1
inactive: [1] | [5]

CCCCCCOC(=O)CCC
inactive: [2] | [3] | [10] | [4] | [5]

CCN(CCO)CCCC(C)Nc1ccnc2cc(Cl)ccc12 (stereo not given)
active: [2] 29.8 µM | [3] 23.7 µM
inactive: [5]

ClC(Cl)(Cl)c1ccc(C(Cl)(Cl)Cl)cc1
inactive: [2] | [3] | [10] | [4] | [5]

Cn1c(=O)c2c(ncn2CC(O)CO)n(C)c1=O (stereo not given)
inactive: [1] | [10] | [4] | [5]

CN1CCC(=C2c3ccccc3C=Cc3ccccc32)CC1
inactive: [4]
active: [2] 7.5 µM | [3] 10.6 µM | [10] 13.3 µM
